Screens from PubChem BioAssay.
Only a selection was taken, and hits are over-represented in it overall.
SF-1 inh = inhibitors of human SF-1, primary screen, cell-based, CHO-K1, Gal4-SF-1 LBD, luciferase luminescence; Steroidogenic factor 1 (Homo sapiens), Q13285; CHO-K1 Gal4-SF-1 LBD luciferase reporter; inhibition, % at 10 µM; 65,000 compounds, 0.55% hits;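 active means inhibition above the mean inhibition of all tested compounds plus 3 SD, cut at about 48% in these data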;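 further: 0% = SF-1 transfected cells with DMSO and 100% = mock-transfected cells lacking SF-1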
Target sequence (Q13285 whole entry, looked up, the tested form may be a part): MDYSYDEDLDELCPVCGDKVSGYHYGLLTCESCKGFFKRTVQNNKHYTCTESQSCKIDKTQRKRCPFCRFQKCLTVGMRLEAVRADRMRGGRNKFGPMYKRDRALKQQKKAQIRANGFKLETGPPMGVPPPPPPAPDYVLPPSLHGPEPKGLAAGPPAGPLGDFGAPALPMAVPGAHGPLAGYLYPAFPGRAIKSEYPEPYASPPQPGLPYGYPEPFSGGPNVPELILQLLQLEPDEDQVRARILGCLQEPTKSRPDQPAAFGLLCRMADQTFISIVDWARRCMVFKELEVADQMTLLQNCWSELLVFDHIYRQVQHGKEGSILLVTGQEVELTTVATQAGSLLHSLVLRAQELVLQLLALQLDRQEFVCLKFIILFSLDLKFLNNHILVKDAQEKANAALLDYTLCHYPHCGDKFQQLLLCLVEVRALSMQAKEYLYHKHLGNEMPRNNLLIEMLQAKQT
* hit, by the source's call.

SMILES | SF-1 inh
CCOC(=O)C(C)Sc1nnc2n1C(C)(C)Cc1ccccc1-2 (configuration not stated) | 8
COc1ccccc1C(=O)N1CCN(c2nc3cc(C)c(C)cc3cc2C#N)CC1 | -19
Cc1ccc(-c2nc(CS(=O)(=O)CC(=O)N3CC(C)CC(C)C3)c(C)o2)cc1 (configuration not stated) | 0
Cc1ccc(-c2nc3nc4ccccc4nc3n2Cc2ccco2)cc1 | 59*
CC(=O)c1cccc(NC(=O)CN(c2ccc(C)cc2)S(=O)(=O)c2cccc3nonc23)c1 | 9
C#CCn1cnc2c(cnn2-c2ccc(C)c(C)c2)c1=O | -58
C=CCOC(=O)c1[nH]c2c(c1C)C(=O)CC(c1cc(OC)c(OC)c(OC)c1)C2 (configuration not stated) | 52*
COc1ccc(S(=O)(=O)N(CC(=O)N2CCN(C)CC2)c2ccc(C)cc2)cc1OC | 0
c1ccc(-c2noc(C34CC5CC(CC(C5)C3)C4)n2)nc1 | -86
Cc1nnc(SCC(=O)N2c3ccccc3CC2C)s1 (configuration not stated) | 6
Cc1ccnc(NC(=O)CCCOc2cc(=O)n(C)c3ccccc23)c1 | 59*
CC(=O)c1cccc(NC(=O)c2cc(C(C)C)on2)c1 | -74
CCS(=O)(=O)c1ccc2oc(Nc3ccccc3C)nc2c1 | -66
CC(=O)C1=C(C)OC(N)=C(C#N)C1c1ccco1 (configuration not stated) | -3
O=C(Nc1nnc(C2CCCC2)s1)C1CCN(S(=O)(=O)c2ccc(Cl)cc2)CC1 | -1
C=CCN(CC=C)c1nc2ccccc2nc1C(C#N)C(=O)OCCOC (configuration not stated) | 27
CCOc1ccccc1C(=O)N1CCN=C1SC | 6
Cc1ccc(S(=O)(=O)N2CCN(C(=O)CN3CCN(C)CC3)C2)cc1 | 7
O=S(=O)(Nc1cccnc1)c1ccc2c(c1)OCCO2 | 3
CCc1ccc2[nH]cc(C(=O)N3CCCCCC3)c(=O)c2c1 | 1
CCOC(=O)C1C(=O)CC(C)(O)C(C(=O)OCC)C1c1cccs1 (configuration not stated) | 12
c1ccc(-c2noc(C3CCCCC3)n2)nc1 | -56
CCOC(=O)N1CCC(NC(=O)C2CCN(Cc3nc(-c4ccc(CC)cc4)oc3C)CC2)CC1 | 16
CCSC1=C(C#N)C(c2ccccc2OC)CC(=O)N1 (configuration not stated) | -6
O=c1c2cnn(-c3ccc(F)cc3)c2ncn1Cc1ccccn1 | -9
SMILES | SF-1 inh
CC1N/C(=C\C(=O)c2ccccc2)N(O)C1(C)C (configuration not stated) | -30
O=c1[nH]c(CN2CCN(Cc3ccccc3)CC2)nc2sc3c(c12)CCC3 | -5
COc1cc(C(=O)Nc2nnc(-c3sccc3C)s2)cc(OC)c1OC | 6
CCN(CC)CCn1c(NCc2cccc(OC)c2)nc2ccccc21 | 3
O=C(Cn1nc(-c2ccc(Cl)cc2)ccc1=O)NCCN1CCOCC1 | 3
c1ccc(-c2noc(-c3ccc4c(c3)OCO4)n2)nc1 | 75*
COc1cccc(-n2c(SCC(=O)NCCc3ccccc3)nnc2-c2ccoc2C)c1 | 8
COc1ccc(CCNc2nc(C)nc3c2oc2ccccc23)cc1OC | 58*
COc1ccccc1-c1cn(S(=O)(=O)c2ccc(F)cc2)nc1N | 9
CCn1c(C)nc2cc(-c3nc4n(n3)Cc3ccccc3-4)ccc21 | 96*
c1ccc(-n2ncc3c(NC4CCCCCC4)ncnc32)cc1 | -91
Fc1ccc2nc3[nH]c4ccccc4c3nc2c1 | -90
O=S1(=O)C=C(Sc2nc3cc(Cl)ccc3o2)c2ccccc21 | 71*
O=C(NCc1cccs1)c1cc2c(s1)CCCC2 | -25
CCOC(=O)c1cc2c(=O)n3cc(C)ccc3nc2n(Cc2cccnc2)c1=N | -7
CCOc1ccc(C2=Nn3c(nnc3-c3ccccc3OC)SC2)cc1 | 73*
COC(=O)Nc1ccc(OCc2ccccc2)cc1 | -72
O=C(NCc1ccco1)c1ccc2nc3sc4c(c3c(=O)n2c1)CCCC4 | 60*
Cc1ccccc1Cn1c2ccccc2c2cn[nH]c(=O)c21 | 8
CCc1nc(C)c(-c2ccccc2)c(=O)[nH]1 | -10
COc1cccc(-c2nnc(SCC(=O)OC(C)C)n2Cc2ccco2)c1 | 15
Cc1cccc2cc(C#N)c(NCCNC(=O)NC3CCCCC3)nc12 | 15
O=C(Cn1cnc2sc(-c3ccccc3)cc2c1=O)NCc1ccco1 | -38
CCn1c(SCc2cccnc2)nnc1-c1c[nH]c2ccccc12 | 1
Cc1onc(-c2ccccc2)c1C(=O)Nc1c(C)n(C)n(-c2ccccc2)c1=O | -5
SMILES | SF-1 inh
O=c1[nH]c2ccccc2nc1-c1cccs1 | -54
O=C(CC1OC(=O)c2ccccc21)c1ccco1 (configuration not stated) | 2
CC(C)Sc1nnc(Nc2ccccc2)s1 | -106
O=[n+]1c2c(n([O-])c3cc(F)c(F)cc31)CCCC2 | 7
Cc1c(NC(=O)c2noc3c2CCc2ccccc2-3)c(=O)n(-c2ccccc2)n1C | 13
CC(C(=O)N1CCCCC1)N1C(=O)c2ccccc2C1=O (configuration not stated) | 4
CCOC(=O)c1cnc(-n2nc(C)cc2C)nc1NC(C)c1ccccc1 (configuration not stated) | 49*
COc1ccccc1C(=O)Nc1ccc2c(c1)OCCO2 | -76
Nc1nc2ccccc2n1/N=C/c1ccc(Br)cc1 | -69
CC[C@H]1OC(=O)C[C@@H](O)[C@H](C)[C@@H](O[C@@H]2O[C@H](C)C[C@H](N(C)C)[C@H]2O)[C@@H](CC=O)C[C@@H](C)C(=O)C=C[C@]2(C)O[C@H]2[C@@H]1C | 9
Cn1c(=O)c2cn3c(c2n(C)c1=O)C(c1ccccc1)CC(c1ccccc1)=N3 (configuration not stated) | -8
Cc1nn(-c2nc3ccccc3s2)c(C)c1Oc1ccccc1O | -58
Cc1c(NC(=O)c2cc(=O)[nH]c(=O)[nH]2)c(=O)n(-c2ccccc2)n1C | -3
CCC(=O)NC1(C(F)(F)F)C(=O)NC(C)=C1C#N (configuration not stated) | 12
COC(=O)c1ccc(C(=O)OC)c(NC(=O)CSc2nnc(-c3ccccc3Cl)o2)c1 | 3
COc1cccc(Cn2c(NCc3ccco3)nc3c2c(=O)n(C)c(=O)n3C)c1 | 63*
COc1cc2nc(COc3ccc(C#N)cc3)n(CC#N)c(=O)c2cc1OC | 10
CCc1ccc2oc(-c3cc(N)ccc3Cl)nc2c1 | 17
COc1ccc(-n2nc3cc(C)c(N)c(Br)c3n2)cc1 | -64
O=C(CN(CC1CCCO1)C(=O)CCC(=O)Nc1ccccn1)NCC1CCCO1 (configuration not stated) | 0
CCOC(=O)c1cnn2c(C)cc(-c3ccccc3)nc12 | -65
CCC(Sc1ccccn1)C(=O)Nc1nnc(C)s1 (configuration not stated) | -6
Nc1nc(N)c2sc3nc4c(cc3c2n1)CCC4 | -57
CCOC(=O)c1oc2ccc(S(=O)(=O)Nc3ccc4c(c3)n(C)c(=O)n4C)cc2c1C | 57*
O=C(CCC1(C(=O)O)CCC(=O)NC1)NCc1ccccc1 (configuration not stated) | -20
SMILES | SF-1 inh
CC(NC(=O)c1ccco1)C(=O)OCc1cccc(Cl)c1 (configuration not stated) | -8
CC(=O)c1c(C)[nH]c(C(=O)Nc2ccc(C)cn2)c1C | 51*
CCN1C(=O)/C(=C2/Sc3ccc(OC)cc3N2C)SC1=Nc1cccc(O)c1 | 51*
O=C(Cn1ncn2c(cc3ccccc32)c1=O)NCc1ccco1 | -8
CN(C)CC(C(=O)c1ccccc1)c1ccccc1 (configuration not stated) | 68*
COc1ccc(CNc2nc3c(c(=O)n(Cc4ccc(F)cc4)c(=O)n3C)n2C)cc1 | 5
Nc1nsc2ccccc12 | 58*
CC1CCCN(c2ncnc3c2cnn3-c2ccc(Cl)cc2)C1 (configuration not stated) | 86*
COc1ccc(S(=O)(=O)N(C)CC(=O)NC2CC2)cc1 | -12
